Results on 22 compounds are retold here after article PMC4336329 (PLoS ONE, 2015).

The structures appear in SMILES notation. About 14,000 (4.5%) of roughly 310,000 compounds showed an effect of 50% or more. The effect is printed as a negative number. The sample holds strong results, similar compounds and a random draw of the others, so the mix is not that of the screen.
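Note: peak tail current of the secondary pulse compared with the same well before compound.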

This experiment deals with human ether-à-go-go-related gene (hERG) potassium channel (human, UniProt Q12809). Kind of experiment: primary screen, population patch clamp on CHO cells stably expressing hERG; higher = less effect of the substance.
Sequence of human ether-à-go-go-related gene (hERG) potassium channel (Q12809 whole entry, looked up): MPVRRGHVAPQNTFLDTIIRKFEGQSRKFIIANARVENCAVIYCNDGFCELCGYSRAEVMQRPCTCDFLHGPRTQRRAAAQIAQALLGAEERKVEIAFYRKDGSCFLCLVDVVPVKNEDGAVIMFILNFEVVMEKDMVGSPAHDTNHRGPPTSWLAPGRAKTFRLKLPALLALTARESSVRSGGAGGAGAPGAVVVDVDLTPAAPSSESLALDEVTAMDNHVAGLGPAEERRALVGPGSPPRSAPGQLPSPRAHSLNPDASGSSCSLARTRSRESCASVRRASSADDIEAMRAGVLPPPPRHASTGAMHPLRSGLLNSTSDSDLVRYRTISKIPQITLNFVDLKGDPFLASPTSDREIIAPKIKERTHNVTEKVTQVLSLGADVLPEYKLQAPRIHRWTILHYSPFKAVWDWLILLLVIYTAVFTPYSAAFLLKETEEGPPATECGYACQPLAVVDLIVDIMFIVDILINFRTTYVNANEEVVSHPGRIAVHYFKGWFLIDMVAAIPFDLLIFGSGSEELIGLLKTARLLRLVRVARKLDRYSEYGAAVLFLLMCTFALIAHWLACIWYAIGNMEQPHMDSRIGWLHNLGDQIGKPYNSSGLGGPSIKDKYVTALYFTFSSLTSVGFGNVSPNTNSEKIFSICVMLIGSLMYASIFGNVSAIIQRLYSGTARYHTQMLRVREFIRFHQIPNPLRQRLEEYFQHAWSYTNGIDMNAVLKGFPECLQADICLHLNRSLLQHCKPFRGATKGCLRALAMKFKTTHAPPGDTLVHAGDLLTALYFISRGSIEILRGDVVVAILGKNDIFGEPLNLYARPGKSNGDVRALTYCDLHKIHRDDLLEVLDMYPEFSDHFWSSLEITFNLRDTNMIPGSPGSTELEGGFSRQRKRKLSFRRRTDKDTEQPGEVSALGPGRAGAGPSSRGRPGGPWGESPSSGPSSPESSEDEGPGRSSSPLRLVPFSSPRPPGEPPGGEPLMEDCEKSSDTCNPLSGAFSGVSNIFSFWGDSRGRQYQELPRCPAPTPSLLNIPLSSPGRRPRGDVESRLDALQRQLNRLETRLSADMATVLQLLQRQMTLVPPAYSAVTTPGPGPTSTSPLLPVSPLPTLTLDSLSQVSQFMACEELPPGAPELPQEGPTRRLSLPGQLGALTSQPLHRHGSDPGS
For the compound `CC(O/N=C/c1ccccc1OC(F)F)C(=O)Nc1cccc(S(=O)(=O)N2CCOCC2)c1` (stereo not shown), the “hERG current change (%, negative = inhibition) at 10uM” value is reported as -33.9%.
As for `COc1ccc([N+](=O)[O-])cc1N(CC(O)CN(C)C)S(=O)(=O)c1ccccc1` (stereo not shown), the “hERG current change (%, negative = inhibition) at 10uM” value is listed as 5.54%.
`COc1nc2ccccc2nc1N1CCN(c2ccc(F)cc2)CC1`: the “hERG current change (%, negative = inhibition) at 10uM” value is recorded as 17.5%.
`COc1ccccc1C(=O)N1CCN(Cc2nc(CC3CC3)no2)CC1`: the “hERG current change (%, negative = inhibition) at 10uM” value came out at 9.93%.
Next, `O=S(=O)(c1ccccc1)N1CCC(n2cnc3ccccc32)CC1`: -64%.
As for `Nc1cncc(C(=O)O)c1` [26671297], the “hERG current change (%, negative = inhibition) at 10uM” value turned out to be 4.06%.
Turning to `Cc1ccccc1CNC(=O)c1cc2ccccc2o1`, the “hERG current change (%, negative = inhibition) at 10uM” value is recorded as 3.09%.
As to `COc1cc(NC(=O)Cn2nc(C(F)(F)F)c(Br)c2C)cc([N+](=O)[O-])c1`, the “hERG current change (%, negative = inhibition) at 10uM” value was 27.7%.
Next, `COc1ccc(CNC(=O)COC(=O)/C=C/c2cccc(Br)c2)cc1OC`: 30.1%.
Take `CC(C)CN(C(=O)COC(=O)CCSc1ccc(F)cc1)c1c(N)n(Cc2ccccc2)c(=O)[nH]c1=O`: the “hERG current change (%, negative = inhibition) at 10uM” value is given as 10.1%.
With `COc1ccc(Br)cc1CN1CCN(Cc2c[nH]c3ccccc23)CC1.O=C(O)C(=O)O`, the “hERG current change (%, negative = inhibition) at 10uM” value is listed as -29.2%.
On to `O=C(NCCSc1ccc(Cl)cc1)c1ccc(CN2CCOCC2)cc1`, for which the “hERG current change (%, negative = inhibition) at 10uM” value is given as -58.5%.
Next, `CCOc1ccc2c(c1)N(C(=O)CN1C(=O)CCC1=O)C(C)(C)C=C2C`: -22.8%; `O=C(CSc1ccccc1)NCCSCc1ccccc1`: -3.89%.
On to `CCN1C(=O)c2ccccc2Sc2ccc(C(=O)NCCCN(CC(C)C)CC(C)C)cc21`, for which the “hERG current change (%, negative = inhibition) at 10uM” value is reported as -64.3%.
Regarding `CS(=O)(=O)Nc1cccc(C2=NN(C(=O)c3cccc(F)c3)C(c3cccs3)C2)c1` (stereo not shown), the “hERG current change (%, negative = inhibition) at 10uM” value came to 3.75%.
Next, `O=C(Nc1ccc(Cl)cc1)OCc1cc(-c2ccccc2Cl)on1`: 7.51%; `Cc1ccc(-c2nn3c(C)nnc3c3ccccc23)cc1S(=O)(=O)N1CCN(CCO)CC1`: -74.5%; `CCOC(=O)C1CCN(C2CCN(C(=O)c3oc4c(C)c(C)ccc4c3C)CC2)CC1`: -69.3%.
As to `COc1ccc2c(c1)[nH]c1c(=O)n(/N=C/c3ccc(OC)c(CN4CCCCC4)c3)cnc12`, the “hERG current change (%, negative = inhibition) at 10uM” value is -64.3%.
On to `COc1cccc(NC(=O)CCS(=O)(=O)c2cccs2)c1`, for which the “hERG current change (%, negative = inhibition) at 10uM” value is given as 14%.
Regarding `COc1ccc(N2C(=NC(=O)C3CCCO3)SC3CS(=O)(=O)CC32)cc1` (stereo not shown), the “hERG current change (%, negative = inhibition) at 10uM” value is listed as 5.78%.
